Experimental data published in PubChem BioAssay AID1159580 (chemical genetic matrix, 2015).
Several values for one entry are separate records, joined by “and”; a condition that tells them apart may be missing. Equal entries are not always repeated. About 2,000 (36%) of roughly 5,500 compounds were called active. About 18% were inconclusive and are not listed. This is one part of the list. Values without a mark were called inactive. No stated cut-off is given here; in the data, active means normalized growth mostly below about 0.91 (no sharp cut-off); inconclusive means no clear call, values can overlap the other calls; inactive means mostly above about 0.92.

Test: chemical genetic growth profiling, strain panel (AID 1159580);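 further: tested at 20 µM; growth read once vehicle control cultures reached saturation at 30 °C; 1 = growth at the plate median or of vehicle wells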
Settings: S. cerevisiae deletion strains, growth OD

Compound: C[C@@H](N)[C@@H](O)c1ccccc1
- normalized growth (locus YAL021C, strain ccr4, stronger effect = lower value): 0.991
- normalized growth (locus YAL026C, strain drs2, stronger effect = lower value): 0.89 (active)
- normalized growth (locus YAL030W, strain snc1, stronger effect = lower value): 0.98
- normalized growth (locus YBL061C, strain skt5, stronger effect = lower value): 1.01
- normalized growth (locus YBR009C, strain hhf1, stronger effect = lower value): 1
- normalized growth (locus YBR021W, strain FUR4, stronger effect = lower value): 1.05
- normalized growth (locus YBR023C, strain chs3, stronger effect = lower value): 0.997
- normalized growth (locus YBR171W, strain sec66, stronger effect = lower value): 1
- normalized growth (locus YBR229C, strain ROT2, stronger effect = lower value): 0.967
- normalized growth (locus YBR231C, strain swc5, stronger effect = lower value): 0.969
- normalized growth (locus YBR279W, strain paf1, stronger effect = lower value): 1.01
- normalized growth (locus YCL011C, strain gbp2, stronger effect = lower value): 0.994
- normalized growth (locus YCL016C, strain dcc1, stronger effect = lower value): 0.985
- normalized growth (locus YCL029C, strain bik1, stronger effect = lower value): 0.982
- normalized growth (locus YCL069W, strain vba3, stronger effect = lower value): 1
- normalized growth (locus YCR088W, strain abp1, stronger effect = lower value): 0.992
- normalized growth (locus YDL005C, strain med2, stronger effect = lower value): 0.977
- normalized growth (locus YDL035C, strain GPR1, stronger effect = lower value): 1
- normalized growth (locus YDL040C, strain nat1, stronger effect = lower value): 1
- normalized growth (locus YDL074C, strain BRE1, stronger effect = lower value): 1.05
- normalized growth (locus YDL101C, strain DUN1, stronger effect = lower value): 0.983
- normalized growth (locus YDL134C, strain PPH21, stronger effect = lower value): 0.987
- normalized growth (locus YDL185W, strain tfp1, stronger effect = lower value): 0.966
- normalized growth (locus YDL192W, strain arf1, stronger effect = lower value): 1.02
- normalized growth (locus YDR001C, strain nth1, stronger effect = lower value): 1.01
- normalized growth (locus YDR069C, strain doa4, stronger effect = lower value): 0.985
- normalized growth (locus YDR101C, strain arx1, stronger effect = lower value): 0.989
- normalized growth (locus YDR137W, strain rgp1, stronger effect = lower value): 0.862
- normalized growth (locus YDR150W, strain NUM1, stronger effect = lower value): 0.994
- normalized growth (locus YDR159W, strain sac3, stronger effect = lower value): 0.949
- normalized growth (locus YDR162C, strain NBP2, stronger effect = lower value): 0.951
- normalized growth (locus YDR195W, strain ref2): 0.988
- normalized growth (locus YDR297W, strain sur2, stronger effect = lower value): 0.994
- normalized growth (locus YDR318W, strain mcm21, stronger effect = lower value): 0.978
- normalized growth (locus YDR334W, strain swr1, stronger effect = lower value): 0.997
- normalized growth (locus YDR335W, strain msn5, stronger effect = lower value): 0.988
- normalized growth (locus YDR388W, stronger effect = lower value): 0.994
- normalized growth (locus YDR392W, strain spt3, stronger effect = lower value): 0.955
- normalized growth (locus YDR502C, strain sam2, stronger effect = lower value): 0.991
- normalized growth (locus YEL003W, strain gim4, stronger effect = lower value): 0.995
- normalized growth (locus YEL037C, strain rad23, stronger effect = lower value): 1.01
- normalized growth (locus YEL061C, strain CIN8 (second series), stronger effect = lower value): 0.993
- normalized growth (locus YEL061C, strain CIN8, stronger effect = lower value): 0.987
- normalized growth (locus YER015W, strain faa2, stronger effect = lower value): 0.995
- normalized growth (locus YER016W, strain bim1, stronger effect = lower value): 0.975
- normalized growth (locus YER110C, stronger effect = lower value): 0.974
- normalized growth (locus YER111C, strain swi4, stronger effect = lower value): 0.981
- normalized growth (locus YER155C, strain BEM2 (second series), stronger effect = lower value): 0.973
- normalized growth (locus YER155C, strain BEM2, stronger effect = lower value): 1.02
- normalized growth (locus YER167W, strain BCK2, stronger effect = lower value): 0.999
- normalized growth (locus YFR010W, strain ubp6, stronger effect = lower value): 1
- normalized growth (locus YGL078C, strain dbp3, stronger effect = lower value): 0.991
- normalized growth (locus YGL086W, strain mad1, stronger effect = lower value): 1.03
- normalized growth (locus YGL167C, strain pmr1, stronger effect = lower value): 0.999
- normalized growth (locus YGL173C, strain kem1, stronger effect = lower value): 0.993
- normalized growth (locus YGL227W, strain vid30, stronger effect = lower value): 1.01
- normalized growth (locus YGL240W, strain doc1, stronger effect = lower value): 1
- normalized growth (locus YGL248W, strain PDE1, stronger effect = lower value): 0.974
- normalized growth (locus YGL253W, strain hxk2, stronger effect = lower value): 0.99
- normalized growth (locus YGR135W, strain pre9, stronger effect = lower value): 0.949
- normalized growth (locus YGR252W, strain gcn5, stronger effect = lower value): 0.968
- normalized growth (locus YHR013C, strain ard1, stronger effect = lower value): 0.975
- normalized growth (locus YHR027C, strain rpn1, stronger effect = lower value): 1
- normalized growth (locus YHR030C, strain SLT2, stronger effect = lower value): 1 and 1.03
- normalized growth (locus YHR079C, strain IRE1 (second series), stronger effect = lower value): 0.993
- normalized growth (locus YHR079C, strain IRE1, stronger effect = lower value): 1.02
- normalized growth (locus YHR094C, strain hxt1, stronger effect = lower value): 0.973
- normalized growth (locus YHR129C, strain ARP1, stronger effect = lower value): 0.997
- normalized growth (locus YHR142W, strain chs7, stronger effect = lower value): 0.971
- normalized growth (locus YHR200W, strain rpn10, stronger effect = lower value): 0.997
- normalized growth (locus YIL066C, strain RNR3, stronger effect = lower value): 0.966
- normalized growth (locus YIL073C, strain SPO22, stronger effect = lower value): 1.03
- normalized growth (locus YIL125W, strain kgd1, stronger effect = lower value): 0.986
- normalized growth (locus YIR030C, strain dcg1, stronger effect = lower value): 0.999
- normalized growth (locus YJL092W, strain hpr5, stronger effect = lower value): 1
- normalized growth (locus YJL095W, strain BCK1 (second series), stronger effect = lower value): 0.999
- normalized growth (locus YJL095W, strain BCK1, stronger effect = lower value): 0.928 and 1.01
- normalized growth (locus YJL115W, strain asf1, stronger effect = lower value): 0.991
- normalized growth (locus YJL129C, strain trk1, stronger effect = lower value): 0.992
- normalized growth (locus YJL134W, strain LCB3, stronger effect = lower value): 0.988
- normalized growth (locus YJL154C, strain vps35, stronger effect = lower value): 0.993
- normalized growth (locus YJL164C, strain tpk1, stronger effect = lower value): 1.01
- normalized growth (locus YJL166W, strain qcr8, stronger effect = lower value): 0.983
- normalized growth (locus YJL168C, strain set2, stronger effect = lower value): 1.01
- normalized growth (locus YJL187C, strain SWE1 (second series), stronger effect = lower value): 0.964
- normalized growth (locus YJR043C, strain POL32, stronger effect = lower value): 1.01
- normalized growth (locus YJR066W, strain TOR1, stronger effect = lower value): 0.942
- normalized growth (locus YJR075W, strain HOC1, stronger effect = lower value): 0.984
- normalized growth (locus YKL009W, strain mrt4, stronger effect = lower value): 1.04
- normalized growth (locus YKL068W, stronger effect = lower value): 0.978
- normalized growth (locus YKL085W, strain MDH1 (second series), stronger effect = lower value): 0.998
- normalized growth (locus YKL085W, strain MDH1, stronger effect = lower value): 0.998
- normalized growth (locus YKL160W, strain elf1, stronger effect = lower value): 0.974
- normalized growth (locus YKR001C, strain vps1, stronger effect = lower value): 1.01
- normalized growth (locus YKR026C, strain gcn3, stronger effect = lower value): 1.02
- normalized growth (locus YKR091W, strain srl3, stronger effect = lower value): 0.987
- normalized growth (locus YLL001W, strain dnm1, stronger effect = lower value): 1.01
- normalized growth (locus YLL026W, stronger effect = lower value): 0.995
- normalized growth (locus YLL041C, strain sdh2, stronger effect = lower value): 1.01
- normalized growth (locus YLR027C, strain aat2, stronger effect = lower value): 0.995
- normalized growth (locus YLR039C, strain RIC1, stronger effect = lower value): 0.953
- normalized growth (locus YLR058C, strain SHM2, stronger effect = lower value): 0.978
- normalized growth (locus YLR102C, strain apc9, stronger effect = lower value): 0.99
- normalized growth (locus YLR113W, strain HOG1, stronger effect = lower value): 1.03
- normalized growth (locus YLR221C, strain rsa3, stronger effect = lower value): 0.994
- normalized growth (locus YLR258W, strain gsy2, stronger effect = lower value): 1.01
- normalized growth (locus YLR262C, strain YPT6 (second series), stronger effect = lower value): 0.823 (active)
- normalized growth (locus YLR262C, strain YPT6, stronger effect = lower value): 0.927
- normalized growth (locus YLR268W, strain sec22, stronger effect = lower value): 0.988
- normalized growth (locus YLR320W, strain mms22, stronger effect = lower value): 0.955
- normalized growth (locus YLR330W, strain CHS5, stronger effect = lower value): 0.997
- normalized growth (locus YLR342W, strain FKS1 (second series), stronger effect = lower value): 1.06
- normalized growth (locus YLR342W, strain FKS1, stronger effect = lower value): 0.995
- normalized growth (locus YLR357W, strain rsc2, stronger effect = lower value): 0.988
- normalized growth (locus YLR370C, strain arc18, stronger effect = lower value): 1
- normalized growth (locus YLR371W, strain rom2, stronger effect = lower value): 0.975
- normalized growth (locus YLR384C, strain iki3, stronger effect = lower value): 0.977
- normalized growth (locus YLR418C, strain cdc73, stronger effect = lower value): 0.939
- normalized growth (locus YML016C, strain PPZ1, stronger effect = lower value): 0.994
- normalized growth (locus YML032C, strain rad52, stronger effect = lower value): 0.967
- normalized growth (locus YML120C, strain ndi1, stronger effect = lower value): 0.992
- normalized growth (locus YML124C, strain tub3, stronger effect = lower value): 0.993
- normalized growth (locus YMR058W, strain fet3, stronger effect = lower value): 0.972
- normalized growth (locus YMR078C, strain ctf18, stronger effect = lower value): 1.01
- normalized growth (locus YMR125W, strain sto1, stronger effect = lower value): 0.983
- normalized growth (locus YMR129W, stronger effect = lower value): 0.997
- normalized growth (locus YMR205C, strain PFK2, stronger effect = lower value): 0.998
- normalized growth (locus YMR223W, strain ubp8, stronger effect = lower value): 0.964
- normalized growth (locus YMR231W, strain pep5, stronger effect = lower value): 1
- normalized growth (locus YMR263W, strain SAP30, stronger effect = lower value): 0.987
- normalized growth (locus YMR307W, strain GAS1, stronger effect = lower value): 1.09
- normalized growth (locus YNL067W, strain RPL9B, stronger effect = lower value): 0.975
- normalized growth (locus YNL071W, strain lat1, stronger effect = lower value): 0.989
- normalized growth (locus YNL153C, strain GIM3, stronger effect = lower value): 0.974
- normalized growth (locus YNL183C, strain NPR1, stronger effect = lower value): 0.929
- normalized growth (locus YNL209W, strain ssb2, stronger effect = lower value): 1.01
- normalized growth (locus YNL233W, strain BNI4, stronger effect = lower value): 1
- normalized growth (locus YNL248C, strain rpa49, stronger effect = lower value): 0.99
- normalized growth (locus YNL250W, strain rad50, stronger effect = lower value): 0.992
- normalized growth (locus YNL271C, strain bni1, stronger effect = lower value): 0.995
- normalized growth (locus YNL298W, strain CLA4, stronger effect = lower value): 0.982
- normalized growth (locus YNL307C, strain MCK1, stronger effect = lower value): 0.984
- normalized growth (locus YNL322C, strain KRE1 (second series), stronger effect = lower value): 0.99
- normalized growth (locus YNR049C, strain mso1, stronger effect = lower value): 1.01
- normalized growth (locus YNR052C, strain pop2, stronger effect = lower value): 0.973
- normalized growth (locus YOL006C, strain TOP1, stronger effect = lower value): 1.02
- normalized growth (locus YOL012C, strain htz1): 1.02
- normalized growth (locus YOL147C, strain pex11, stronger effect = lower value): 0.996
- normalized growth (locus YOR001W, strain rrp6, stronger effect = lower value): 1
- normalized growth (locus YOR061W, strain CKA2, stronger effect = lower value): 0.98
- normalized growth (locus YOR069W, strain VPS5, stronger effect = lower value): 1
- normalized growth (locus YOR070C, strain gyp1, stronger effect = lower value): 0.999
- normalized growth (locus YOR080W, strain dia2, stronger effect = lower value): 1
- normalized growth (locus YOR083W, strain WHI5, stronger effect = lower value): 0.948
- normalized growth (locus YOR106W, strain vam3, stronger effect = lower value): 1
- normalized growth (locus YOR136W, strain idh2, stronger effect = lower value): 0.993
- normalized growth (locus YOR144C, strain elg1, stronger effect = lower value): 0.989
- normalized growth (locus YOR184W, strain ser1, stronger effect = lower value): 1.01
- normalized growth (locus YOR231W, strain MKK1, stronger effect = lower value): 1.01
- normalized growth (locus YOR265W, strain rbl2, stronger effect = lower value): 0.993
- normalized growth (locus YOR270C, strain vph1, stronger effect = lower value): 0.9
- normalized growth (locus YOR290C, strain snf2, stronger effect = lower value): 0.993
- normalized growth (locus YOR316C, strain cot1, stronger effect = lower value): 0.985
- normalized growth (locus YPL051W, strain arl3, stronger effect = lower value): 0.981
- normalized growth (locus YPL078C, strain atp4, stronger effect = lower value): 0.98
- normalized growth (locus YPL106C, strain sse1, stronger effect = lower value): 1
- normalized growth (locus YPL240C, strain hsp82, stronger effect = lower value): 1
- normalized growth (locus YPL241C, strain CIN2, stronger effect = lower value): 0.989
- normalized growth (locus YPL256C, strain CLN2, stronger effect = lower value): 1.03
- normalized growth (locus YPR119W, strain clb2, stronger effect = lower value): 1.01
- normalized growth (locus YPR141C, strain kar3, stronger effect = lower value): 0.994
- normalized growth (locus YPR163C, strain tif3, stronger effect = lower value): 0.971
- normalized growth (locus YPR167C, strain met16, stronger effect = lower value): 1
- normalized growth (strain wtn01, stronger effect = lower value): 1.03
